The campaign covered roughly 220,000 compounds. About 2,000 (0.91%) were called active. Inconclusive results (about 2%) are left out. Only a sample is shown. Potency and affinity values are given separately. Values without a mark were called inactive. No stated cut-off is given here; in the data, inconclusive means inhibition above about 80% without an active follow-up result; inactive means below that; test concentration not stated here.

A short description of this experiment: M. tuberculosis H37Rv growth inhibitors, H37Rv strain (AID 1626).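 Further: bacteria incubated seven days before Alamar blue readout; 0% = bacteria only wells and 100% = bacteria with antibiotic wells.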 The note with it: hits give high values, concentration not given here.
One may read the inhibition as the relative decrease from the control value, in per cent. In the case of `Cc1ncoc1C(=O)N1CCc2c([nH]c3ccccc23)C1C1CCCCC1` (configuration not stated), the inhibition is 11.8%. For `CC(CS(=O)(=O)c1cccc2cccnc12)N1CCCCC1` (configuration not stated), the inhibition is 2.17%. Turning to `CCNc1nc(NCc2ccccc2)nc(SCC(N)=O)n1`, the inhibition is 78.2%. As for `COc1ccc(NC(=O)Nc2sc(=S)n(C)c2C)cc1`, the figure is -3.18%; as for `CCOc1nc(-c2ccc(OC)cc2)ccc1-c1noc(C)n1`, 6.32%; as for `Cc1nn(-c2ccccc2)c(N2CCCC2)c1/C=N/NC(=O)C1CC1`, 1.71%.

For `COC(=O)C1=C(C)NC(=O)CC1c1ccc(F)c(Br)c1` (configuration not stated), the inhibition is 13.5%. In the case of `CCN(c1ccccc1)S(=O)(=O)c1ccc(C(=O)OC(C)C(=O)NCCC2=CCCCC2)cc1` (configuration not stated), the inhibition was 0.82%. As for `COc1ccc(C(C(=O)NC2CCCCC2)N(C(=O)c2sc(C)nc2C)c2ccc(OC)cc2)cc1` (configuration not stated), the figure is 78.9%; as for `COc1ccc(C(C(=O)NC2CCCCC2)N(C(=O)c2ccccn2)c2cccnc2)cc1` (configuration not stated), -6.78%; as for `COc1ccc(C(C(=O)NC2CCCCC2)N(C(=O)c2sc(C)nc2C)c2ccccc2)cc1` (configuration not stated), 1.23%.

Regarding `COc1ccc(N(C(=O)c2cnccn2)C(C(=O)NC2CCCCC2)c2ccc(O)cc2)cc1` (configuration not stated), the inhibition is 4.1%. As for `O=C(O)c1cccc(NC(=O)c2ccc(Cl)c(S(=O)(=O)N3CCCCCC3)c2)c1`, the figure is -5.92%; as for `CCOc1ncccc1C(=O)OCc1ccc(C#N)cc1`, 4.57%. As for `Nc1nnc(SCC(=O)Nc2ccccc2)s1`, the figure is -3.63%.

Take `C=C1C(=O)[C@@]23[C@H](O)C[C@@H]4C(C)(C)CC[C@H](O)[C@]4(C)[C@@H]2C[C@H](O)[C@@H]1[C@H]3O`: the inhibition was -0.64%. As for `C#CCONC(=O)c1cc(OCC(F)(F)F)ccc1OCC(F)(F)F`, the figure is -4.59%; as for `c1ccc(C(c2ccccc2)c2noc(CN3CCN(CC4CC4)CC3)n2)cc1`, 0.03%. Take `O=C(N/N=C/C=C/c1ccccc1)c1cccnc1`: the inhibition was -6.98%.

For `Cc1[nH]c(=O)[nH]c(=O)c1S(=O)(=O)N(C)Cc1ccccc1`, the inhibition is -4.39%.

Regarding `CSCC[C@H](NC(=O)c1cc([N+](=O)[O-])ccc1Cl)c1nc2ccccc2[nH]1`, the inhibition was 3.89%. As for `CSCCC(NC(=O)c1cccc([N+](=O)[O-])c1)c1nc2ccccc2[nH]1` (configuration not stated), the figure is 24.1%; as for `CCN(CCCNC(=O)C1CCC(=O)N1Cc1ccccc1Cl)c1cccc(C)c1` (configuration not stated), 4.14%. Consider `CCOC(=O)C1=C(C)NC(=O)NC1c1c(C)nn(-c2ccccc2)c1Cl` (configuration not stated), for which the inhibition is -11.2%. The value for `O=Nc1c(O)[nH]c2ccc(Cl)cc12` was -4.64%; that for `COc1cccc(N=CC2=C(O)CCCC2=O)c1` was -8.36%; that for `CCOC(=O)c1c(-c2ccc(OC)cc2)csc1/N=C/C1=C(O)CCCC1=O` was 4.93%. On to `O=C1CCCC(O)=C1C=Nc1ccc(O)cc1`, for which the inhibition is 3.95%. As for `Cc1cc(C)cc(N=Cc2c(O)c3ccccc3oc2=O)c1`, the inhibition is 6.96%. The value for `O=C1CCCC(O)=C1C=Nc1cccc(C(F)(F)F)c1` was 8.3%; that for `Cc1ccccc1N=Cc1cccc(O)c1O` was 30.2%. Take `Cc1cccc(-c2nc(C#N)c(NCC3CCCO3)o2)c1` (configuration not stated): the inhibition was 8.91%. With `CN(C)S(=O)(=O)c1ccc(NC(=S)NC(=O)c2cccs2)cc1`, the inhibition is -8.18%.

As to `CCCc1nnc(NC(=O)CCCN2C(=O)c3ccccc3C2=O)s1`, the inhibition is -6.93%.

For `COC(=O)CCC(=O)N1CCc2cc(S(=O)(=O)N3CCc4ccccc43)ccc21`, the inhibition was -6.96%.

`Cc1c(NC(=O)CSc2nnc(COc3ccccc3)n2-c2ccccc2)c(=O)n(-c2ccccc2)n1C`: the inhibition is -6.74%.

Take `COc1ccc(C2SC[C@@H](C(=O)O)N2C(C)=O)cc1` (some centres not stated): the inhibition is -5.12%.

As for `O=C(CN1CCOCC1)Nc1ncc(Cc2cccc(Cl)c2)s1`, the inhibition is 9.73%. On to `CC(C)C(=O)Nc1ncc(Cc2cccc(Cl)c2)s1`, for which the inhibition was 17.7%.

For the compound `CCc1nnc(N2C(=N)SCC2=O)s1`, the inhibition is 10%. In the case of `O=C(CN1CCOCC1)Nc1ncc(Cc2ccccc2Cl)s1`, the inhibition was 9.04%.

Turning to `Cc1ccc(-c2csc(N3C(=N)SCC3=O)n2)cc1`, the inhibition was -8.29%.

As to `N=C1SCC(=O)N1c1nc(-c2ccccc2)cs1`, the inhibition is -8.62%. As for `CC(C)(C)C(=O)Cn1c(NCCCl)nc2ccccc21`, the figure is 0.32%. As to `CCc1ccccc1NC(=O)CN(C)C(=O)Cn1cc(C(F)(F)F)cc(Cl)c1=O`, the inhibition was 10%.

Take `CCN(CC(=O)Nc1ccc(NC(C)=O)cc1)C(=O)/C=C/c1cccs1`: the inhibition is -2.91%. The value for `Clc1ccc(CN2CCN(c3ncnc4scc(-c5cccs5)c34)CC2)cc1` was 7.36%; that for `O=C(Cn1cc2c(n1)CCCC2)NCCCN1CCN(C2CCCCC2)CC1` was -6.49%; that for `CC(=O)/C(=C(/O)c1ccccc1)c1nc2ccccc2[nH]1` was 2.45%. For `O=C(OCc1ccccc1)C1=NNC2C(=O)N(Cc3ccccc3)C(=O)C12` (configuration not stated), the inhibition was 8.28%. Turning to `COCCn1c(SCC(=O)N2CC(=O)Nc3ccccc32)nc2ccccc2c1=O`, the inhibition is 14.5%. As to `CCc1ccc(-c2cc(C(F)(F)F)n3nc(C(=O)Nc4c(C)nn(Cc5ccccc5Cl)c4C)cc3n2)s1`, the inhibition was -4.86%. The value for `CCc1ccc(-c2cc(C(F)(F)F)n3nc(C(=O)Nc4c(C)nn(Cc5ccccc5C)c4C)cc3n2)s1` was 2.87%; that for `O=S(=O)(Nc1ccc(C(F)(F)F)cc1)c1cnc[nH]1` was -0.2%. As for `CCOC(=O)C(C(=O)OCC)N(C#N)c1nc(C)cc(C)n1`, the figure is -14%; as for `CCOC(=O)CNC(=O)CSc1nnc(SCC(=O)NCC(=O)OCC)s1`, -11.7%. Consider `Cc1cccc(-c2nsc(SCC(=O)c3ccc(Cl)cc3)n2)c1`, for which the inhibition was 94%.

Take `CCOC(=O)CNC(=O)CSc1nnc(-c2ccccc2)c(-c2ccccc2)n1`: the inhibition was -8.15%. In the case of `Cc1cccc(-c2nsc(SCC(=O)Nc3nccs3)n2)c1`, the inhibition is 10.4%. As for `CCOC(=O)N1CCN(Cc2nc(-c3cccc(C)c3)no2)CC1`, the inhibition is -1.51%. The value for `CCOC(=O)CNC(=O)CSc1nnc(-c2cccc(C)c2)n1-c1ccc(OC)cc1` was 3.71%; that for `CCOC(=O)CSc1nc(-c2ccccc2)nc2ccccc12` was -6.27%; that for `CCOC(=O)CSc1nc(-c2ccc(OC)cc2)ns1` was 57.1%. As for `COc1ccc(C2=NOC(C(=O)N3CCN(c4ccccc4OC)CC3)C2)cc1` (configuration not stated), the figure is 10.3%.

Turning to `COc1ccc(NC(=O)COC(=O)Cc2ccc(Br)cc2)cc1`, the inhibition is 15.8%. In the case of `Cn1c2ccccc2c(=O)c2c(=O)n(Cc3ccco3)c(-c3ccc(C(C)(C)C)cc3)nc21`, the inhibition was 50.6%. As for `Cc1c(F)cccc1NC(=O)CCC(=O)O`, the figure is 0.24%; as for `O=C(c1cnc2sccn2c1=O)N1CCCc2ccccc21`, 0.62%. As for `CNC(=O)CSCCn1c(SCC(=O)NC)nc2ccccc2c1=O`, the inhibition is -1.73%. The value for `CC(=O)c1cccc(NC(=O)C(C)OC(=O)CNC(=O)c2ccc(C)s2)c1` (configuration not stated) was -1.06%. Take `Clc1ccc(CSc2ncn[nH]2)cc1`: the inhibition was 74.3%. As for `O=C(O)c1ccc(CSc2ncn[nH]2)cc1`, the figure is -5.36%. As for `Cc1ccc(C)c(N(C)S(=O)(=O)c2cccc3nsnc23)c1`, the figure is -5.61%. As for `COc1cccc(NC(=S)N(Cc2ccccn2)Cc2ccccc2Cl)c1`, the figure is 8.54%.

For the compound `CCn1c(=O)cc(NC2=NCC(C)CN2c2cccc(Cl)c2)n(C)c1=O` (configuration not stated), the inhibition was -2.51%. As to `Cc1ccc(OCC(=O)Nc2ccccc2F)cc1C`, the inhibition was 2.33%.

Turning to `CCCCc1ccc(NC(=O)COc2ccc(C(=O)Nc3ccccc3C)cc2)cc1`, the inhibition was 73.6%. As for `O=C(N/N=C/c1ccccc1C(F)(F)F)c1ccc(O)cc1`, the figure is -4.67%; as for `CCOc1ccc(/C=C/C2=NNC(=O)CC2)cc1`, -3.64%; as for `CCCn1c(N2CCC(Cc3ccccc3)CC2)nc2c1c(=O)[nH]c(=O)n2C`, 12.4%. As for `CCCCn1c(N2CCC(Cc3ccccc3)CC2)nc2c1c(=O)[nH]c(=O)n2C`, the figure is 46.5%; as for `Oc1c(Br)cc(Cl)cc1C=Nc1ccc(N2CCOCC2)cc1`, 7.51%.

As for `O=S(=O)(CCn1cccc1)CCn1cccc1`, the inhibition is 8.4%. As to `COc1cc(/C=N/NC(=O)c2c(-c3ccccc3)noc2C)cc(OC)c1OC`, the inhibition was -3.6%. As for `COc1ccc(CNC(=O)COC(=O)CCc2nc3ccccc3c(=O)[nH]2)cc1`, the figure is 5.36%; as for `FC(F)(F)c1ccc(C2[C@H]3CN(CC4CCCCC4)[C@H](c4ccccc4)C34CC2(c2cccnc2)C4)cc1` (some centres not stated), 19.8%. Consider `FC(F)(F)c1ccc(CN2C[C@@H]3C(c4ccc(C(F)(F)F)cc4)C4(c5cccnc5)CC3(C4)[C@H]2c2ccccc2)cc1` (some centres not stated), for which the inhibition was 9.04%. With `CN1C[C@@H]2C(c3ccc(C(F)(F)F)cc3)C3(c4ccccc4)CC2(C3)[C@H]1c1ccccc1` (some centres not stated), the inhibition is 2.02%. The value for `FC(F)(F)c1ccc(CN2C[C@@H]3C(c4ccc(Cl)nc4)C4(c5ccccc5)CC3(C4)[C@H]2c2ccccc2)cc1` (some centres not stated) was 7.77%; that for `c1ccc(C2[C@H]3CN(CC4CCCCC4)[C@H](c4ccccc4)C34CC2(c2ccccc2)C4)cc1` (some centres not stated) was 6.4%. Regarding `CN1C[C@@H]2C(c3ccccc3)C3(c4cccnc4)CC2(C3)[C@H]1c1ccccc1` (some centres not stated), the inhibition was 1.01%. As to `CCOC(=O)Cn1nc(C)n(-c2ccc(C(C)C)cc2)c1=O`, the inhibition is 1.38%.

Values taken from PubChem BioAssay AID1626 (SRMLSC, 2009).
